High-throughput results as filed in PubChem BioAssay.
FMDV inh: High Throughput Screening for Foot and Mouth Disease Virus Antivirals; FMDV antiviral cell-based qHTS; Potency, µM (top dose mostly 57.9 µM), for inactives: at the top dose activity change, negative = inhibition, actives largely listed as inhibitors; hit rate 1.2% among 410,000; AID 1159524, 2015; calls by dose curve; tested in HEK293T cells; also: read-out not given here; potency is read from the fitted curve at half-maximal effect; % is scaled to controls: 0 for no effect and ±100 for the full control effect; nearly all actives have a fitted effect of over 45% in size
Sm TGR block: qHTS Assay for the Inhibitors of Schistosoma Mansoni Peroxiredoxins. purified TGR, DTNB reduction, TNB absorbance 405 nm. Potency, µM (titrated, usually from 114 µM), for the others: at the top dose activity change, negative = inhibition, hits mostly inhibitors. hit rate 3% among 360,000. Schistosoma mansoni thioredoxin glutathione reductase (TGR), Q962Y6; active = well fitted inhibition curve with a large enough effect; inconclusive = small, poorly fitted or top-dose-only effect; inactive = no such curve, though single readings can be large or run the other way; also: potency is read from the fitted curve at half-maximal effect; % is scaled to controls: 0 for no effect and ±100 for the full control effect; nearly all actives have a fitted effect of over 60% in size
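Kinetic colorimetric format: TGR-catalysed, NADPH-driven DTNB reduction monitored via TNB absorbance. Enzyme dispensed at 20 nM; compound exposure 15 min at room temperature before reaction start.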
CHX counter: Cycloheximide Counterscreen for Small Molecule Inhibitors of Shiga Toxin | hit rate 12% among 300,000 | max response, % | cell reporter, cycloheximide protein synthesis inhibition counterscreen | AID 2314, 2010; in the data active = max response mostly above about 13%, no sharp cut-off; inactive = mostly below about 14%; also: read at 38.3 µM for the half of the compounds with a filed dose; 0% is about no effect
Shiga inhibitor: A qHTS for Small Molecule Inhibitors of Shiga Toxin; AID 2315, 2010; Vero cells, Shiga toxin protein synthesis inhibition reporter; hit rate 9.2% among 290,000; inhibition, % at 38.7 µM; in the data active = inhibition mostly above about 28%, no sharp cut-off; inactive = mostly below about 43%; also: 0% is about no effect
Starred values were filed as active, the others as inactive; u = inconclusive; x = no result shown; [ ] = dose if it differs, or a comment. Sampled rows, rich in hits. Any-hit rate of the full collection: about 12%.

SMILES	FMDV inh	Sm TGR block	CHX counter	Shiga inhibitor
CC1(C)OC(=O)C=C[C@@]2(C)C1C[C@@H](O)[C@]1(C)C2CC[C@@]2(C)C(c3ccoc3)OC(=O)[C@H]3O[C@]321 (stereo partly drawn)	-18%	x	x	x
CC(Oc1ccc(Cl)cc1Cl)C(=O)NC(=S)N1CCc2ccccc21 (stereo not drawn)	-22%	2%	4	12
CNC(=O)/C(=N\O)c1ccccc1	x	1%	15	45*
Cc1nc(C)c(-c2csc(Nc3cccc(O)c3)n2)s1	32%	-7%	45*	35*
O=C(COc1ccccc1[N+](=O)[O-])Nc1cccnc1	47%	-2%	31*	90*
CN(Cc1ccccc1)C(=O)c1ccccc1C(=O)OCC(=O)N(Cc1ccccc1)C(C)(C)C	-28%	x	x	x
Cc1c(CN(C)C(=O)c2cc(-c3ccccc3)nc3ccc(Br)cc23)cnn1C	-17%	2%	x	x
Cc1nc(-c2ccc(Cl)cc2)sc1C1(C)CC(c2cccc([N+](=O)[O-])c2)=NO1 (stereo not drawn)	15%	-22%	18*	17
CCC1c2ccc(C)n2CCN1C(=O)Nc1ccccc1C(=O)OC (stereo not drawn)	-28%	-32%	7	-6
Cc1onc(-c2c(F)cccc2Cl)c1C(=O)NC1CC1	-3%	u	-3	-10
CCOC(=O)C(NS(=O)(=O)c1ccccc1)(C(F)(F)F)P(=O)(OC(C)C)OC(C)C (stereo not drawn)	-5%	35µM*	2	-11
C[C@@]12C=Cc3occc3[C@H]1CC[C@@]13C[C@@H](CC[C@H]12)[C@@](O)(CO)C3	x	x	10	21
COc1ccc2nc(N3C(=O)/C(=C/c4ccc(Cl)cc4)NC3=S)sc2c1	-4%	5%	-2	2
Cc1c(C(=O)NCCc2cccnc2)cnn1-c1ncc2c(n1)-c1ccccc1CC2	-10%	x	x	x
O=C(Nc1nc2ccccc2n1CCN1CCCC1)c1ccc(Cl)cc1	0%	u	16	78*
O=C(CSc1ncn[nH]1)CSc1ncn[nH]1	-12%	40µM*	-5	-18
Cc1cccc(NCc2nnc3n2CCCCC3)c1C	7%	6%	x	x
Cc1ccc(CNC(=O)c2nn(C)c3c2CSc2ccc(C)cc2-3)cc1	-19%	5%	x	x
COc1ccc(CNC(=O)C(=O)NCC2OCCN2S(=O)(=O)c2ccc(F)cc2)cc1 (stereo not drawn)	-5%	0%	28*	32*
CCN(CC)c1ccc(NC(=O)C2CCCN(S(=O)(=O)c3ccc4c(c3)oc(=O)n4C)C2)c(C)c1 (stereo not drawn)	u	-7%	x	x
Cc1nc(-c2ccc(Cl)cc2)sc1C1(C)CC(c2c(Cl)cccc2Cl)=NO1 (stereo not drawn)	-25%	24%	1	-2
O=[N+]([O-])c1ccc(N2CCN(c3ccc([N+](=O)[O-])cc3CO)CC2)c(CO)c1	u	-2%	-3	3
Cc1ccccc1C1(CC(=O)N2CCCC2c2nccs2)CC(=O)N(C2CCCC2)C1=O (stereo not drawn)	49%	x	x	x
CCc1ccc2oc(-c3ccc(NC(=O)c4cccc(Cl)c4Cl)cc3)nc2c1	13µM*	10%	x	x
Cc1ccc(CNS(=O)(=O)c2ccc(CN3C(=O)c4cccnc4C3=O)cc2)o1	-9%	20µM*	-1	-3
SMILES	FMDV inh	Sm TGR block	CHX counter	Shiga inhibitor
CCOc1ccc(-c2nc3c(c(SCC(=O)N4CCCCC4)n2)Cc2cc(C)ccc2O3)cc1	10%	-10%	x	x
CCn1c(C)c(C(=O)c2ccccc2)c(C#N)c1C(=O)O	30%	12%	21*	25
CCC(CC)c1nn2c(=O)cc(COc3ccc(NC(=O)c4ccccc4C)cc3)nc2s1	-2%	6%	x	x
Cc1ccc2[nH]c3nc(SCCN4CCOCC4)nnc3c2c1	17%	-8%	28*	86*
Cc1[nH]n(-c2ccccc2)c(=O)c1C(=O)Nc1ccccc1	17%	4%	16*	31
Cc1ccc(S(=O)(=O)N/N=C/c2cccc3nccnc23)cc1	-19%	-10%	0	-9
CC(C)c1cnc2c(c1SCc1ccc([N+](=O)[O-])cc1)c(=O)n(C)c(=O)n2C	-26%	20%	x	x
COc1cc(/C=C(\C#N)C(=O)Nc2ccccn2)ccc1O	74%	14µM*	19*	52*
COc1cc(OC)c(NC(=O)C2CCN(S(=O)(=O)c3ccc4c(c3)oc(=O)n4C)CC2)cc1Cl	-15%	-3%	x	x
Cc1ccn2cc(C34CC5CC(CC(C5)C3)C4)nc2c1	6%	4%	35*	95*
C/C(=N\NC(=O)c1nc2ccccn2c1C)c1ccc2c(c1)OCO2	34%	3%	19*	42
O=C1NCCN1c1ccccc1	-4%	x	x	x
Cc1ccc(S(=O)(=O)/N=C2/NC(=O)/C(=C/c3cccnc3)S2)cc1	40%	-15%	-3	-15
CCC(=O)Nc1ccc(-c2ccc(N3CCC(C)CC3)nn2)cc1	18%	4%	29*	76*
O=C(Nc1ccccc1)C1CC2CCC1C2 (stereo not drawn)	8%	7%	12	22
CCCn1cnc2c(cnn2-c2ccc(F)cc2)c1=O	-24%	-1%	43*	70*
CCCC(=O)Nc1cc(-c2nc3ncccc3o2)ccc1Cl	-11%	10%	6	-10
Cc1ccc(-n2ncc3c(NCc4ccco4)ncnc32)c(C)c1	-19%	40µM*	16*	15
O=C(Nc1ccccc1C(=O)N/N=C/c1ccccc1)c1ccco1	-25%	-10%	27*	87*
O=C(CSc1nncs1)NC(=O)Nc1ccc2c(c1)OCCO2	56%	-16%	45*	59*
CCOc1cc(C(C(=O)NCC2CCCO2)N(C(=O)Cn2nnc3ccccc32)c2ccc(OC)c(OC)c2)ccc1O (stereo not drawn)	0%	32µM*	-3	-13
Cc1ccccc1NC(=O)C1Cc2ccccc2CN1C(=O)c1ccco1 (stereo not drawn)	27%	11µM*	45*	77*
COc1ccc(C2CC(=O)c3ccccc3O2)cc1 (stereo not drawn)	57%	-7%	41*	25
COC(=O)c1cc(C)nc2c1c(=O)nc(SCc1ccccc1F)n2C1CC1	-27%	-1%	x	x
COc1ccc(-c2nc(N)nc(N)n2)c(O)c1	0%	u	x	x
SMILES	FMDV inh	Sm TGR block	CHX counter	Shiga inhibitor
CC[C@H](C)[C@H](NC(=O)[C@H](CCC(=O)O)NC(=O)[C@H](CO)NC(=O)[C@@H](NC(=O)[C@@H](N)CO)C(C)C)C(=O)N[C@@H](CCC(N)=O)C(=O)N[C@@H](CC(C)C)C(=O)N[C@@H](CCSC)C(=O)N[C@@H](Cc1cnc[nH]1)C(=O)N[C@@H](CC(N)=O)C(=O)N[C@@H](CC(C)C)C(=O)NCC(=O)N[C@@H](CCCCN)C(=O)N[C@@H](Cc1cnc[nH]1)C(=O)N[C@@H](CC(C)C)C(=O)N[C@@H](CC(N)=O)C(=O)N[C@@H](CO)C(=O)N[C@@H](CCSC)C(=O)N[C@@H](CCC(=O)O)C(=O)N[C@@H](CCCNC(=N)N)C(=O)N[C@H](C(=O)N[C@@H](CCC(=O)O)C(=O)N[C@@H](Cc1c[nH]c2ccccc12)C(=O)N[C@@H](CC(C)C)C(=O)N[C@@H](CCCNC(=N)N)C(=O)N[C@@H](CCCCN)C(=O)N[C@@H](CCCCN)C(=O)N[C@@H](CC(C)C)C(=O)N[C@@H](CCC(N)=O)C(=O)N[C@@H](CC(=O)O)C(=O)N[C@H](C(=O)N[C@@H](Cc1cnc[nH]1)C(=O)N[C@@H](CC(N)=O)C(=O)N[C@@H](Cc1ccccc1)C(=O)N[C@H](C(=O)N[C@@H](C)C(=O)N[C@@H](CC(C)C)C(=O)NCC(=O)O)C(C)C)C(C)C)C(C)C	x	x	-2	-7
COc1ccc(C2CC(=O)c3cc(OC)ccc3O2)cc1 (stereo not drawn)	38%	x	x	x
COc1cccc(-c2nc(C=O)cs2)c1	10%	6%	13	31*
O=C(NC(=S)Nc1cccc(F)c1)c1cccc([N+](=O)[O-])c1	19%	20µM*	20*	67*
Cc1ccc2nc(C)cc(N/N=C/c3ccccc3O)c2c1	26%	13%	22*	27*
Cc1ccc(C)c(N2CCN(C(=O)c3cc(C)nc4c3c(C)nn4-c3cccc(F)c3)CC2)c1	-23%	12%	x	x
COCc1nc2oc3ccc(F)cc3c(=O)c2cc1C(=O)OC	65%	0%	14	3
CCOC(=O)C1=C(CS(=O)(=O)c2ccccc2)NC(=O)NC1c1ccc(OC)c(OC)c1 (stereo not drawn)	-9%	5%	-3	-2
CCC(c1nnnn1Cc1ccco1)N(Cc1cc2cc(C)cc(C)c2[nH]c1=O)CC1CCCO1 (stereo not drawn)	0%	22µM*	4	29
